Compound activity (PubChem)
PLC-gamma1 inh = blocks human PLC-gamma1 enzyme activity | P19174 | purified PLC-gamma1, fluorogenic substrate, fluorescence | actives 0.84% (n = 370,000) | inhibition, % at 12.2 µM; in the data active = inhibition above about 9.5%
Rce1 inhib = yeast Ras-converting enzyme inhibition; Q03530; yeast membranes, quenched prenylated peptide cleavage fluorescence; calls only; actives 0.27% (n = 290,000); AID 2563;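 active = fall in fluorescence gain of 50% or more versus controls, with final raw signal at or below 3038400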;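 also: plate controls were neutral control wells for no effect and wells lacking membranes for full effect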
ADAM10 inh = inhibits human ADAM10. recombinant ADAM10, EDANS/DABCYL FRET peptide cleavage, 3 h. inhibition, % at 7 µM. actives 0.62% (n = 370,000). AID 720582;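 active = inhibition above a per-campaign cutoff equal to the mean of compounds falling between control-based bounds plus 3 SD, cut at about 20% in these data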;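 also: 0% = DMSO wells while the 100% control is not disclosed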
ADAM17 inh = inhibitors of human ADAM17; P78536; recombinant ADAM17, EDANS/DABCYL FRET peptide cleavage; inhibition, % at 6.95 µM; actives 0.83% (n = 370,000); AID 720648;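 active = inhibition above the mean of compounds lying between control limits plus 3 SD, set per campaign, cut at about 8.5% in these data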;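 also: 0% = DMSO-only wells as the low control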
PLCb3 inh = PLC-beta3 (human) inhibition, primary screen | Purified PLC-beta3, fluorogenic substrate, fluorescence | inhibition, % at 12.2 µM | AID 720704 | actives 0.18% (n = 370,000) | Q01970; in the data active = inhibition above about 11%;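 also: 0% = median of compound wells on plate and 100% = full blocker control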
ADAM10 confirm = human ADAM10 inhibition, confirmation | actives 1% (n = 2,100) | shares compounds with ADAM10 inh | inhibition, % at 6.95 µM | ADAM10 QFRET peptide cleavage, EDANS fluorescence;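 active = inhibition above about 20% chosen separately for each screening run, limit read from the data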;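 also: 0% = DMSO wells and 100% = marimastat wells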
ADAM17 ctr = ADAM17 inhibition, counter-screen for ADAM10 exosite hits. AID 743214. ADAM17 QFRET peptide cleavage, EDANS fluorescence. actives 0.5% (n = 2,100). shares compounds with ADAM10 inh. inhibition, % at 6.95 µM;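 active = mean triplicate inhibition above the solvent-only control wells' mean plus 3 SD, cut at about 12% in these data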;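 also: 0% = DMSO wells and 100% = marimastat wells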
* hit, by the source's call; i = inactive; nt = not tested or not shown; ! = a repeat was not active. In the library only some 2.1% were active in any assay of this set; here they are far more common.

SMILES	PLC-gamma1 inh	Rce1 inhib	ADAM10 inh	ADAM17 inh	PLCb3 inh	ADAM10 confirm	ADAM17 ctr
Cc1ccc(S(=O)(=O)N2CCC(=O)N2)cc1	2.4	nt	27.9*	0.1	1.5	12.0	0.6
Cc1cnn(CCC(=O)NNC(=S)Nc2ccc(F)cc2)c1	3.9	i	20.1*	7.1	1.0	1.2	1.7
Cc1ccc(-c2noc(CN(C(=O)C(c3ccccc3)c3ccccc3)C(C)C)n2)cc1	8.0	i	20.1*	5.4	3.0	1.5	1.2
COc1ccccc1NS(=O)(=O)c1cccc(NC(=O)Nc2cccc(Cl)c2)c1	0.3	i	30.7*	8.5	-1.5	10.6	3.7
CCCC1CC(C)(c2csc(Nc3ccc(OCC)cc3)n2)OC1=O (configuration not stated)	2.5	i	21.1*	4.7	3.1	8.3	2.0
CCNC(=S)Nc1scc(-c2ccccc2)c1C(=O)OCC	-0.2	i	26.3*	7.0	2.9	1.6	0.8
COC(=O)[C@]12C[C@H](CC(=O)N3CCCCC3)C(=O)N(CCc3ccc(OC)c(OC)c3)C1=C[C@H](COCc1ccccc1)O[C@@H]2C	2.1	nt	58.3*	-2.4	2.2	-0.7	-0.4
O=C(COC(=O)CCc1nc2ccccc2s1)Nc1ccc(Cl)cn1	-5.7	i	23.8*	-2.4	-5.2	1.3	0.2
COCCN1Cc2cc(C(=O)OC)c3c(c2C1=O)c1cc(F)ccc1n3C(=O)c1ccccc1	-26.8	nt	-20.2	-4.9	-34.2	nt	nt
CCN1C(=O)c2ccccc2S(=O)c2ccc(C(=O)N3CCN(C(=O)c4ccco4)CC3)cc21 (configuration not stated)	-0.5	i	-9.9	1.3	-0.5	nt	nt
COC(=O)CSc1nnc(-c2ccc(NS(=O)(=O)c3c(C(C)C)cc(C(C)C)cc3C(C)C)cc2)o1	-6.1	nt	20.6*	8.5	-10.6	10.0	3.0
O=C(NC(=S)NNC(=O)c1ccccc1O)c1ccco1	1.0	i	9.6	4.5	-5.8	nt	nt
COc1cc2c(cc1C1NC(=S)NC(C)=C1C(N)=O)CCCC2 (configuration not stated)	-1.8	nt	-3.8	-2.0	0.7	nt	nt
O=C(Nc1cccc(F)c1)Nc1cccc(Cl)c1	2.0	i	23.3*	3.8	-0.8	0.8	0.4
COCCOC(=O)C1=C(C)NC(C)=C(C(=O)OC(C)C)C1c1cccc([N+](=O)[O-])c1 (configuration not stated)	8.3	i	22.3*!	3.3	5.7	1.0	0.2
COc1ccc(-c2csc(NC(=O)CS(=O)(=O)c3ccccc3)n2)cc1	3.6	i	-3.6	-2.7	1.2	nt	nt
O=C(N/N=C/c1c(Nc2cccc(C(F)(F)F)c2)nc2ccccn2c1=O)c1ccccc1[N+](=O)[O-]	-1.9	i	31.6*	1.0	-2.7	-0.2	-0.1
CCOc1ccc(S(=O)(=O)N2CCOCC2)cc1NC(=O)CN1C(=O)NC(C)(c2ccccc2)C1=O (configuration not stated)	-1.2	i	-5.1	0.9	-5.2	nt	nt
CCO[C@@H]1OC(C(=O)NCc2nc3ccccc3[nH]2)=C[C@H](c2csc3ccccc23)[C@H]1CCCO	-0.8	i	20.5*	2.6	-0.1	4.4	1.7
CCc1ccc2c(CN3CCN(S(=O)(=O)c4cccs4)CC3)cc(=O)oc2c1	8.1	i	20.7*	5.5	9.6	2.8	0.2
CC1=C(C(=O)OC2CCCCC2)C(c2ccc(F)cc2)NC(=O)N1 (configuration not stated)	4.1	i	11.1	4.2	-1.4	nt	nt
C[C@H]1CN([C@@H](C)CO)C(=O)Cc2cc(NC(=O)CCN3CCOCC3)ccc2O[C@@H]1CN(C)Cc1ccc(Oc2ccccc2)cc1	-1.1	nt	-0.9	-0.3	-4.0	nt	nt
Cc1cc(C)c(O)c(-c2cc(C(=O)Nc3ccc(S(=O)(=O)N4CCOCC4)cc3)[nH]n2)c1	1.9	i	21.1*	7.9	-1.6	5.8	2.0
COc1ccc(NC(=O)Cc2coc3cc(C)c(C(C)C)cc23)cc1S(=O)(=O)N1CCOCC1	0.8	i	21.5*	6.5	-7.1	3.7	1.3
O=C(CC(c1ccccc1)c1ccccc1)Nc1ccc(Cl)cn1	9.6*	i	22.9*	13.8*	2.7	1.8	0.5
C[C@@H]1CN([C@H](C)CO)C(=O)c2cc(NC(=O)Nc3ccccc3)ccc2O[C@@H](C)CCCCO[C@H]1CN(C)S(=O)(=O)c1ccc(F)cc1	0.4	nt	20.3*	7.6	2.1	6.3	1.8
Cc1ccc(S(=O)(=O)N2CCC(C(=O)N3CCCCCCC3)CC2)cc1C	4.1	nt	-10.1	-0.6	1.1	nt	nt
C[C@@H]1CCCCO[C@@H](CN(C)C(=O)Nc2ccc(C(F)(F)F)cc2)[C@@H](C)CN([C@H](C)CO)C(=O)c2cc(NS(=O)(=O)c3ccc(Cl)cc3)ccc2O1	-0.1	nt	44.7*	15.8*	3.6	9.2	1.4
COC(=O)[C@]12C[C@H](CC(=O)NCc3cccc4ccccc34)C(=O)N(Cc3ccco3)C1=C[C@H](COCc1ccccc1)O[C@@H]2C	8.2	nt	22.4*	7.0	3.0	5.8	2.2
